Experimental data published in PubChem BioAssay AID1508600 (Functional Genomics Laboratory (NCATS/FGL), 2020).
Hit rate of the full screen: of about 53,000 sequences, about 3,700 (7%) were called active. Only a selection was taken, and actives are over-represented in it overall. A number with no mark means an inactive call.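 How the source made its calls: active means gene knockdowns whose robust z-score for IL-1 alpha signal is at least 2 or at most -2, so actives lie on both sides; inactive means the rest.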

assay: Components of the Cytosolic LPS Sensing Pathway: Gene Identification via Genome-wide siRNA Screen; conditions: RAW264.7 macrophages, IL-1a HTRF, actives lie on both sides, screened at 100 nM (by protocol), cells primed 5 h with Pam3CSK4 first;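 further: robust z of the log signal after scaling to non-targeting control siRNA wells of the plate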
Outline: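 Using IL-1a HTRF as read-out, the screen measured release from RAW264.7 cells after 48h siRNA knockdown (100 nM), 5 h Pam3CSK4 priming and 24 h cytosolic LipidA. Values were expressed relative to negative-control wells as robust z-scores.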

Row | Sequence | z-score
1 | GGCUUACAGUUCCAUAUGGTT against Olfr401 | -1.11
2 | GCUGCAUCUAAAGCCUUAATT against Olfr661 | 1.41
3 | GGAAUCAUGCUGAAAGAGATT against Apom | -0.123
4 | GGAAGAAAUACUACAGCCATT against Ptpn12 | -0.733
5 | GGUGAGAUAGGUCUAGUUGTT against Col10a1 | -0.273
6 | CCAGACGAGGAGAACAUCATT against Samd4b | -0.111
7 | GUACACCACAAUCCUCACCTT against Olfr677 | -0.0852
8 | GCACCUAAUGAUCACAGUGTT against Nrip3 | 0.393
9 | GGCUAUGGAGUUCACCACATT against Krtap5-5 | -2.66 (active)
10 | GCUAGGAUUUCAGCAUAUATT against Adra1a | 0.29
11 | GGUAGUUGUUCUAUGUUUUTT against Olfr967 | -1.07
12 | GCUACCAUUUGAUCAGUUUTT against Entpd1 | 0.665
13 | GGAUGAGAAUAUUGAAAGATT against 4932415M13Rik | -0.225
14 | GGAUGUGCACGAAGGACAGTT against Cdh2 | 2.09 (active)
15 | GGAGAAAUAGAUUCAGUGATT against Cep170 | -0.839
16 | GGUCCUCUAAAGAAUAAAGTT against Cela3b | 0.541
17 | GGAUGUCACUCUUGCAUUGTT against Olfr948 | 0.75
18 | GGAGAGUGACAUCAUCGUATT against Obsl1 | -0.0139
19 | GACACUGUCAAAUUAUGGATT against Vmn1r74 | -0.581
20 | GGCGAAUGUGUGAAGAGGCTT against H2-Q5 | -1.97
21 | GCUGUGGUACAACCACAUUTT against Lrrc8a | -0.244
22 | GGUAAUGGGAGCUAGUUUATT against 6330549D23Rik | -0.259

Row | Sequence | z-score
23 | GGUAUCAAGGCUCUGGUGUTT against Ifnlr1 | -0.602
24 | GGCCAGAGACAGUUAUCUUTT against Sptssb | 2.43 (active)
25 | GGAGUGAAAUUUACUGGGUTT against Hdgfl3 | 1.28
26 | GCUUAUGUUGUUGUGCAUUTT against Zfyve21 | 0.362
27 | GCUAGUGACUUUGAGAUUGTT against Msh5 | -0.75
28 | GGUGGUGUCAACCUUAAAATT against Nrsn1 | 0.253
29 | GCCGUGCAACACUUCUACATT against Esrrb | -0.471
30 | GGAACUAACGGAAUUACUGTT against Arl3 | 0.951
31 | GAGUGUCCGAUAGACCGUUTT against Rbm4 | -0.429
32 | GGAGCUAAGGGAACAAUUATT against Psmc6 | -2.1 (active)
33 | CCGUAUUUGUGCUGUGUCUTT against Olfr275 | -1.53
34 | GGGCCACAGGAUCUCACUUTT against 1700009J07Rik | -1.88
35 | AGACCUUGAGAACAUUCUUTT against Nkx2-6 | 0.925
36 | GGUUGCACUUUUUCAUAGUTT against Bcl2l2 | 0.97
37 | GGAGUUCAAUCCAACAAAATT against Atxn2l | -1.4
38 | CGAAGCACAUAUCUUUGAUTT against Zfp41 | 0.444
39 | GCAAAAUCUAGGGAUAAGATT against Trdv2-2 | 0.259
40 | GCUUUAUCCACAGGUGCCATT against Olfr1350 | -1.9
41 | GGUGCUUUUUUUGGAUCAATT against Olfr507 | -1.05
42 | GGAGGAAAAGAGACAGCUCTT against Kank2 | -2.41 (active)
43 | GCUCAUCGGAGAGUUCUAUTT against Ube2h | 0.594
44 | GGUGAAUAGAACAUCAUCUTT against Lrrc29 | -1.76

Row | Sequence | z-score
45 | GGCUGAGAAGCAGACUUCCTT against Dclk3 | 1.23
46 | GGAUGAAGAUGGAGACAUGTT against Lmx1b | -2.58 (active)
47 | GGAUCUGGUUGGCAAGCAUTT against Krt33a | 2.87 (active)
48 | GGAAAAAUUGAAGUUGAUCTT against Iqcj | -1.35
49 | GCAGCGGAGGGUCAAAGAATT against Pym1 | 0.783
50 | GGUAGAAGUGAAAAAGAUATT against Bhmt | -0.386
51 | GGGACACACCAUCAAAAGGTT against Kank4 | -2.32 (active)
52 | GCCACAACUUAAUUUUCUGTT against Nav3 | -0.305
53 | CGGCCGUCAGCUUCUUUUATT against Olfr283 | -0.204
54 | GGCUGUGCUCAGGAUCAAATT against Olfr683 | 2.37 (active)
55 | GGGACAAUACAUUGAUAGCTT against Vmn1r206 | -0.625
56 | GGAUUUAUCCCAAAAUCUATT against Tmem26 | 0.42
57 | GCUCAACAGGCUCAACUACTT against Cndp2 | 0.492
58 | GGCGAAUUAAUUAACCGCCTT against Abcb10 | 0.798
59 | GGAAUUCAUGAACUACUAUTT against Capsl | -2.07 (active)
60 | CGAAAAGGUGUGGCCAUCATT against Eif4a3 | -0.664
61 | CCGAGCUAGAUCAGCUAUUTT against Mertk | -1.45
62 | GCAUUGUCAUGAUACAACATT against Fem1b | 0.793
63 | GGCUGGUGGAUAAUGAUUGTT against Tmem50b | 2.18 (active)
64 | GCGAGUUCGGAAGAAGUAUTT against Ddx41 | -0.198
65 | GGUCUGUCUCCAGAUUGCUTT against Olfr56 | -1.73
66 | GGACAUUGAGUCAAAAAUCTT against Slc19a2 | -0.966

Row | Sequence | z-score
67 | CGCAUACUGAUGAUAACUATT against Zfp317 | 2.12 (active)
68 | GGAAGAGAAUAGAUCCUAUTT against Zbtb8a | -0.388
69 | GGUCAUCGGGAGGUUUGAATT against Nfkbil1 | -0.0141
70 | GGCAGCUGGAAAGACAAAATT against Snca | 1.19
71 | CACCGUAAUAAUCACACUATT against Zfp667 | -0.854
72 | GGAGGUAGAAAAGACAAAATT against Jrk | 1.96
73 | GGAUAAACAGCUGAAGGUGTT against Ccs | 0.762
74 | CCCAAGGUCCAGUUUGAUGTT against Mettl17 | -2.42 (active)
75 | GGAUCUCCUGCUUGAACUGTT against Adam33 | 2.79 (active)
76 | GGGACAAGGCCUCGAUAUUTT against Ggps1 | 0.958
77 | GGAAAACUACCUCUUUUGATT against Cbll1 | 1.4
78 | GCCUGUUCCGCCAUUCAUGTT against Flii | -0.2
79 | CGUCUACCCGGAAUUUCAGTT against Sdha | -1.42
80 | GGAGAGUUACGACGUAUUCTT against Ckb | 0.23
81 | GCUGAUCCAACUGGAAUCUTT against Cep164 | 0.61
82 | GGAAGAUGCCAUCUUACACTT against Borcs7 | 2.5 (active)
83 | GGUUGGAAAUGAAAUCAAUTT against Erc2 | 2.36 (active)
84 | GGGAAGAAAUCAACGAUAATT against Gpa33 | -0.0673
85 | GCCACUACUACAUCAAUGUTT against Mall | 1.24
86 | GGUGAUCGAGGAGAGUCUATT against Oaf | -0.737
87 | GAUUCCAAGACAUUAAACATT against Fxn | 0.485
88 | AUGGGAGAAUCAGCAGAACTT against Set | -2.77 (active)

Row | Sequence | z-score
89 | GGACCAGAAACGCAUGCUUTT against Maml3 | -0.762
90 | GGGUCAUCCAAAUGGUUUGTT against Grm6 | 0.323
91 | CCUCUUAGAUCAGGAUUAUTT against Usp37 | 0.991
92 | CCACAGGGACAACAAACUATT against Arid3b | 0.0513
93 | GGAGAAGGAUGGAGUGUUUTT against Brms1l | 1.8
94 | GGAACAGUCUGAAAUACACTT against Usp18 | -0.907
95 | CCUCUCAAGAAAUCGUGCATT against Trim47 | 0.978
96 | CCAUCAAAGUCAUCGACGGTT against Birc6 | -0.427
97 | CCAAUUGGAAGAAUCCAGGTT against Gsdmc3 | -0.542
98 | GGAAAGAGAUUCUCUUCUATT against Nsun2 | -1.2
99 | GGUGAAGAUUGAGAAGGAGTT against Aifm3 | -2.05 (active)
100 | GGACUAAUUGGCCUCUGCUTT against Rpl22l1 | 0.638
101 | GGUUCACAUCCUCCUCAGATT against Twist2 | 1.08
102 | GGCAAAUGGGAAGAAUUCCTT against Mep1b | 0.228
103 | CCGCUAUAUCACGGAGCAGTT against En1 | 2.45 (active)
104 | GGUCCAAUUUUAUAACAGUTT against Dmtf1 | 0.359
105 | GACCCGCUGCUGCUCAAAUTT against Cdc42ep5 | -0.178
106 | CCAAUAAAAUUGGUGUUCCTT against H13 | 0.18
107 | GCAUAUGACACCGUAUCAGTT against Gprc5d | 0.914
